NPSR antag = qHTS Assay for Antagonists of the Neuropeptide S Receptor: cAMP Signal Transduction; 220,000 tested, 1% active; Q6W5P4; Potency, µM (doses to about 38.3 µM), inactives show at the highest dose activity change, negative = inhibition, hits mostly inhibitors; CHO-NPSR cells, cAMP TR-FRET, antagonist mode; AID 1461, 2008; note: potency is the fitted concentration of half-maximal effect; nearly all actives have a fitted effect of over 50% in size
Target sequence (Q6W5P4 whole entry, looked up): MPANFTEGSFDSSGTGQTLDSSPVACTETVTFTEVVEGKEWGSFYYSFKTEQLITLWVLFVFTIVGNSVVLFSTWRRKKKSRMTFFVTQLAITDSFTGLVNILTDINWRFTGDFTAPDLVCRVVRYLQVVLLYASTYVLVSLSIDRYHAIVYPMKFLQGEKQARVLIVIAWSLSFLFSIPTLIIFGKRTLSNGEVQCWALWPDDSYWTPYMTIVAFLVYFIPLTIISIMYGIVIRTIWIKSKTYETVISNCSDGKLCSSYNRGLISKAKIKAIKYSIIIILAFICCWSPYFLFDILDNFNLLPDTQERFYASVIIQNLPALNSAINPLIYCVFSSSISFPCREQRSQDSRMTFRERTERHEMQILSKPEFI
Tau fibril ThT = qHTS for Inhibitors of Tau Fibril Formation, Thioflavin T Binding; Microtubule-associated protein tau (Homo sapiens), P10636; recombinant tau K18 P301L, heparin-induced fibrillization, ThT fluorescence; Potency, µM (highest dose often 57.4 µM), without a hit: top-dose activity, negative = inhibition, hits mostly inhibitors; 270,000 tested, 2.1% active; AID 1460, 2008; note: potency is the fitted concentration of half-maximal effect; nearly all actives have a fitted effect of over 55% in size
Target sequence (P10636 561-689 P618L limits assumed): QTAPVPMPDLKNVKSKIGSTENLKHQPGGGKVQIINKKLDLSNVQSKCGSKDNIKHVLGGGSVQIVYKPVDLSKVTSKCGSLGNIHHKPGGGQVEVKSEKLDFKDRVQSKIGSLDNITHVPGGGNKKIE
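Using a mix of unlabeled (15 uM) and Alexa 594-labeled (0.24 uM) tau K18 P301L, heparin-triggered fibrillization over 6 hr at 37 C was scored by ThT fluorescence.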
PNC inhibitor = High Content Assay for Compounds that inhibit the Assembly of the Perinucleolar Compartment; 140,000 tested, 3.1% active; AID 2417, 2010; PC3M PTB-GFP, PNC prevalence imaging, 16 h; stronger effect = lower value; activity change (PNC), negative = inhibition, % at 10 µM;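 active = readout at or below -70, meaning at least 70% loss of cells showing the perinucleolar compartment, a nuclear body marking cancer cells; inconclusive = readout between -30 and a set limit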;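 note: plate controls were DMSO wells for no effect and camptothecin positive control wells for full effect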
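PC3M cells stably expressing PTB-GFP, 750–1000 cells/well, treated 16 h at 37 °C with compound (23 nl of library stock), in duplicate. After paraformaldehyde fixation and Hoechst stain, imaged at 20x; PNC prevalence scored by image analysis.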
Tau fluor counter = Counterscreen qHTS for Inhibitors of Tau Fibril Formation, Fluorescence Polarization; tau K18 P301L (four-repeat tau fragment) Alexa594 fluorescence, heparin fibrillization; Potency, µM (series often up to 57.7 µM), for inactives: top-dose activity change, negative = decrease; 280,000 tested, 0.93% active; AID 1463, 2008; note: potency is the fitted concentration of half-maximal effect; nearly all actives have a fitted effect of over 55% in size
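Human K18 P301L tau (15 uM unlabeled plus 0.24 uM Alexa 594-labeled, final) in 100 mM sodium acetate pH 7 was mixed with compound and 20 uM heparin and incubated 6 hr at 37 C.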
Tau FP inhib = qHTS for Inhibitors of Tau Fibril Formation, Fluorescence Polarization. Microtubule-associated protein tau (Homo sapiens), P10636. Potency, µM (series often up to 57.7 µM), without a hit: top-dose activity, negative = inhibition, most hits filed as inhibitors. 280,000 tested, 0.39% active. K18 P301L tau heparin fibrillization, Alexa594 FP, 6 h; note: potency is the fitted concentration of half-maximal effect; nearly all actives have a fitted effect of over 55% in size
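FP of Alexa 594-tau after heparin (20 uM) induction. Substrate: human K18 P301L, 15 uM unlabeled, 0.24 uM labeled. Buffer 100 mM sodium acetate pH 7. 6 hr, 37 C.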
KDM4E inh = qHTS Assay for Inhibitors of Human Jumonji Domain Containing 2E (JMJD2E) | Lysine-specific demethylase 4E (Homo sapiens), B2RXH2 | JMJD2E catalytic domain, FDH-coupled NADH fluorescence (FDH is formaldehyde dehydrogenase) | Potency, µM (titrated, usually from 57.1 µM), without a hit: top-dose activity change, negative = inhibition, actives largely listed as inhibitors | 230,000 tested, 1.6% active; active = well fitted inhibition curve with a large enough effect, not every such curve was filed as active; inconclusive = small, poorly fitted or top-dose-only effect, or another doubt; inactive = no such curve, though single readings can be large or run the other way;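 note: potency is the fitted concentration of half-maximal effect; 0% = wells with enzyme and -100% = buffer wells without enzyme; nearly all actives have a fitted effect of over 50% in size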
An asterisk follows results filed as active; ? = inconclusive; . = no result given; [ ] = remark or other dose. Rows were chosen to be rich in hits. Some 5.1% of all compounds tested hit in one or more screens of this group. Unless noted, calls come from the whole dose curve; as a rule, active = well fitted curve in the direction sought with a large enough effect; inconclusive = small, poorly fitted or top-dose-only effect, or another doubt; inactive = no such curve, though single readings can be large; an effect the other way counts as inactive or inconclusive. Unless noted, % is set by controls: 0 for no effect and ±100 for the full control effect.

SMILES	NPSR antag	Tau fibril ThT	PNC inhibitor	Tau fluor counter	Tau FP inhib	KDM4E inh
COc1ccc(-c2nnc(SCC(=O)N3c4ccccc4Sc4ccccc43)o2)cc1	-17%[46.1 µM]	-3%	-100*	-23%	-6%	-4%
O=C(CSc1nc2c(cnn2-c2ccc(F)cc2)c(=O)[nH]1)N1N=C(c2cccs2)CC1c1ccc(F)cc1 (stereo unspecified)	-29%	?	48	-21%	-7%	5µM*
CC(=O)n1cc(N(C(=O)CCl)c2ccc(Cl)cc2)c2ccccc21	?	28µM*	.	-19%	-7%	?
Cc1cccc(CSc2nc3c(c(-c4cccs4)c2C#N)CN(C)CC3)c1	-37%	16µM*	-25	25µM*[quencher]	-4%	-15%
Cc1nc(N)sc1-c1csc(Nc2ccc(Cl)cn2)n1	-21%[46.1 µM]	7.9µM*	241	14µM*[quencher]	-5%	-20%
COc1cccc(CNS(=O)(=O)c2ccc3[nH]c4c(c3c2)CCCCC4)c1	.	-9%	.	13µM*[quencher]	?	.
CCOc1ccc(CNC(=O)CCS(=O)(=O)c2cc3c4c(c2)CCN4C(=O)CC3)cc1	.	1%	.	-3%	4%	.
Cc1c(NC(=O)C2CCCO2)cccc1[N+](=O)[O-] (stereo unspecified)	29%	-2%	-85*	-2%	6%	-11%
Cc1ccc(C(=O)O)cc1Nc1nc2ccccc2n2nnnc12	.	?	.	?	11%	.
COc1ccc(-c2cc(-c3ccc(OC)c(OC)c3)n[nH]2)c(O)c1	-15%[46.1 µM]	-9%	4	16µM*[quencher]	2%	?
CCc1ccc(C2NC(=S)NC3=C2C(=O)N(c2ccccc2OC)C(c2ccc(CC)cc2)N3)cc1 (stereo unspecified)	-11%[46.1 µM]	?	32	-29%	?	-4%
O=[N+]([O-])c1cccc(N2Cc3ccccc3C2)c1	-1%	16µM*	.	?	?	?
COC(=O)[C@@H](NC(=O)O[C@@H]1C(=O)c2cc(Br)ccc2O[C@H]1c1ccc2c(c1)OCO2)C(C)C	.	-12%	.	-12%	-6%	-1%
Cc1cc(/C=C2\SC(=S)NC2=O)c(C)n1C	-21%[46.1 µM]	?	?	-20%	3%	2%
CCOC(=O)c1c(NC(=O)c2cc(-c3cccc(Cl)c3)on2)sc(C(C)=O)c1C	.	-10%	.	-7%	-7%	.
Cc1cccc(CSc2nc(N)c(C#N)c(-c3cccs3)c2C#N)c1	?	-3%	-22	?	?	?
CN(c1ccccc1)S(=O)(=O)c1ccc(NC(=O)c2cc(=O)c3ccccc3o2)cc1	.	-5%	.	?	?	.
CC(C)c1ccc(NC(=O)C2CCCN(S(=O)(=O)c3ccc4[nH]c(=O)ccc4c3)C2)cc1 (stereo unspecified)	.	6%	.	-9%	-17%	.
CC1OC(OCC2OC(Oc3c(-c4ccc(O)c(O)c4)oc4cc(O)cc(O)c4c3=O)C(O)C(O)C2O)C(O)C(O)C1O (stereo unspecified)	.	?	.	-17%	-14%	11µM*
CN(c1ccc(C(=O)NCc2cccnc2)cc1)S(C)(=O)=O	-11%[46.1 µM]	2%	-100*	3%	1%	9%
O=C(CCS(=O)(=O)c1nc(-c2ccc3c(c2)OCO3)cc(C(F)(F)F)n1)Nc1ccc(F)c(Cl)c1	.	-9%	.	-25%	-8%	.
COc1ccc(OCCNc2cc(N3CCOCC3)ccc2[N+](=O)[O-])cc1	-12%[46.1 µM]	5µM*	2	?	-1%	-4%
Cc1nc2scc(-c3ccc(Cl)cc3)c2c(=O)n1N	6%	-10%	.	-6%	5%	10%
CC(C)CN1C(=O)c2ccc(C(=O)Nc3nccs3)cc2C1=O	-9%[46.1 µM]	-9%	?	-12%	-3%	2%
COc1ccc(NC(=O)Cn2nnc(-c3ccccc3F)n2)cc1	2%[46.1 µM]	-12%	-12	4%	-7%	3%
